What all share (assay): protein-binding microarray (PBM); PBM: ~300 nM protein, 6 mM HEPES pH 7.8, 80 mM KCl, 0.5 mM EDTA, 0.5 mM EGTA, 6% glycerol, 35 ng/ul poly-dIdC, 1% milk, 1 h, room temperature; Ap Aiptasia and Nv Nematostella (sea anemones) / Co Capsaspora / Aq Amphimedon (sponge) / Dm Drosophila / Hu human; RHD is the Rel homology domain; high values mean tight binding
Holding throughout (conditions): dsDNA, one strand shown

One assay has as its target T1, GST-Ap-NF-kB RHD (Exaiptasia pallida (Aiptasia), UniProt A0A913YAJ5 2-422).
T1 sequence: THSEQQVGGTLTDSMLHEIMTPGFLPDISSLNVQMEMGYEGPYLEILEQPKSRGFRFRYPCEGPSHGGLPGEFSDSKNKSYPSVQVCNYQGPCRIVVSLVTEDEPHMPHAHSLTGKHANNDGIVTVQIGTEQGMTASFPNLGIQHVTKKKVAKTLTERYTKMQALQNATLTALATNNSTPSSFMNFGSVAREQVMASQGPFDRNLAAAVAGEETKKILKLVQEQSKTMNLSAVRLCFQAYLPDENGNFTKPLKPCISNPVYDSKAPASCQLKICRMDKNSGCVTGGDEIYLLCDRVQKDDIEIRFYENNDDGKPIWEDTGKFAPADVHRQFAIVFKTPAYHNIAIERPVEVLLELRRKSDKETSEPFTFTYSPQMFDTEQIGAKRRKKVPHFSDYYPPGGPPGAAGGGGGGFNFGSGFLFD

Assay [1] deals with T2, GST-Nv-NF-kB (Cys allele) (Nematostella vectensis, UniProt E5G601 2-411).
T2 sequence: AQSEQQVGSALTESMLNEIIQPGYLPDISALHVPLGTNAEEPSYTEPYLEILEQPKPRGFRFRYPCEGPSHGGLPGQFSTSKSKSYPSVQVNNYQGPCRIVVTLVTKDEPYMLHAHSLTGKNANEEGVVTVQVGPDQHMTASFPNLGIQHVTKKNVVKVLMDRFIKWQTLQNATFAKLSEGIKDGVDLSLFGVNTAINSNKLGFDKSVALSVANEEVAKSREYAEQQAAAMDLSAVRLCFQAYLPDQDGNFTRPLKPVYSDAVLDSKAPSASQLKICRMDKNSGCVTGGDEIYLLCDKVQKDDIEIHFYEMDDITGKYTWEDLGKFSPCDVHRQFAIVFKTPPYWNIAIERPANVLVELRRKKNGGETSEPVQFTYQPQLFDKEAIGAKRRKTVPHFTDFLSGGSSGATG

Assay [2] deals with T3, GST-Nv-NF-kB (Ser allele) (Nematostella vectensis, UniProt A7UNT2 2-411).
T3 sequence: T2 sequence with Q21R, C66S, S207N, E215Q, V217A, E225K, A268E, D399E

A further assay addresses T4, GST-Co-NF-kB (Capsaspora owczarzaki, UniProt F1ARL5 200-546).
T4 sequence: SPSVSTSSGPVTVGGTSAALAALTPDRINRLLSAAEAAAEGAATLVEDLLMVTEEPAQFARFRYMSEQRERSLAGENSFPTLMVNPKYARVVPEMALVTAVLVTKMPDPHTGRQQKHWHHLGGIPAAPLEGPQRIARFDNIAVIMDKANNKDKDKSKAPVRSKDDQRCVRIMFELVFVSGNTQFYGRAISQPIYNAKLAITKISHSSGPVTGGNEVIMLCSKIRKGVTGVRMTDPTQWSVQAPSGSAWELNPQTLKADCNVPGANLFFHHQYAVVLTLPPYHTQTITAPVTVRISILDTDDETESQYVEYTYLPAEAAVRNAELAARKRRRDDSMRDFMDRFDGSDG

In the next assay the target is T5, GST-Dm-Relish (Drosophila melanogaster, UniProt Q94527 99-473).
T5 sequence: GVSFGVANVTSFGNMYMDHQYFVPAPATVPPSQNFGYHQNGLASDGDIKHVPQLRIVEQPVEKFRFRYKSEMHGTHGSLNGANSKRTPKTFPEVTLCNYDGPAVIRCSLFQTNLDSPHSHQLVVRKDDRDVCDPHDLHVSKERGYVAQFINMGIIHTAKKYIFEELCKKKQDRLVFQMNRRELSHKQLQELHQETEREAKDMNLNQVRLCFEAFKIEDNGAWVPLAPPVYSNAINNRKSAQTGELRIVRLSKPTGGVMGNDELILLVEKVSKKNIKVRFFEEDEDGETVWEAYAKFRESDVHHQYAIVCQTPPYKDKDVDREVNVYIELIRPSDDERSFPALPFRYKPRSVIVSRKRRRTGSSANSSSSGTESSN

For a further assay, the target named is T6, GST-Aq-NF-kB (Amphimedon queenslandica, UniProt A9Y5G7 2-389).
T6 sequence: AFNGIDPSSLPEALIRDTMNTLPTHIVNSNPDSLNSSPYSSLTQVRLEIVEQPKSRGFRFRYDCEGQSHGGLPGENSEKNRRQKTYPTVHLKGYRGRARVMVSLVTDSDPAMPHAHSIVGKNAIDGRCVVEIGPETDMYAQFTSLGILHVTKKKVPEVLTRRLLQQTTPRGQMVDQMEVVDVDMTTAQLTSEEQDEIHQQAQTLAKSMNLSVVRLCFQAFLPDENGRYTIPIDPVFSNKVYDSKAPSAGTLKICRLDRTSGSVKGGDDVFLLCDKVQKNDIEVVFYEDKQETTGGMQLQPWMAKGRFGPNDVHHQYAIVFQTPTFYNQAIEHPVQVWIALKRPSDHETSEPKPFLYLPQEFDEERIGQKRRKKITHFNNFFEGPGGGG

The target in another assay is GST-Hu-p50 (Homo sapiens, UniProt P19838 7-356).
Chain of GST-Hu-p50 (P19838 7-356): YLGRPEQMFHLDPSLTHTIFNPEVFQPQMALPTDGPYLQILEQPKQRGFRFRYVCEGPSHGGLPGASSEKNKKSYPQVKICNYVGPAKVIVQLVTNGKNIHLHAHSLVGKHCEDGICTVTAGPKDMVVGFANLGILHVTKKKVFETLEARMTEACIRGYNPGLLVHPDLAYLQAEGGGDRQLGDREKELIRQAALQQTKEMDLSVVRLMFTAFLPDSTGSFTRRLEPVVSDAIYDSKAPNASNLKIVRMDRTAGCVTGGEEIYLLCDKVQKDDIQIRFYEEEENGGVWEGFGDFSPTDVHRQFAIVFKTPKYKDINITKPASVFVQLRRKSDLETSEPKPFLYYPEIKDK

Numbering of substitutions follows the chain as printed.

“CCGATTAACATCAGGGAAAGCACTGATGTTAATCGGGTCTTGATTCGCTTGACGCTGCTG”: the binding signal in the assay with GST-Ap-NF-kB RHD amounted to 3.61 z-score; in assay [1], 4.73 z-score; in assay [2], 3.86 z-score; with GST-Co-NF-kB, 2.69 z-score; in the assay with GST-Dm-Relish it was 6.76 z-score; with GST-Aq-NF-kB it was 6.5 z-score. For the same sequence, in the assay with GST-Hu-p50, the binding signal is 3.98 z-score.

On to “CCGATTAACATCACGTACTCCCCTGATGTTAATCGGGTCTTGATTCGCTTGACGCTGCTG”, for which the binding signal with GST-Ap-NF-kB RHD was 4.07 z-score; in assay [1], 2.77 z-score; in assay [2] it was 3.43 z-score; with GST-Co-NF-kB it was 2.99 z-score; with GST-Dm-Relish, 4 z-score; in the assay with GST-Aq-NF-kB, 2.92 z-score. Further, in the assay with GST-Hu-p50, the binding signal is 2.83 z-score.

In the case of “CCGATTAACATCAGGGCAACCCCTGATGTTAATCGGGTCTTGATTCGCTTGACGCTGCTG”, the binding signal with GST-Ap-NF-kB RHD is 3.77 z-score; in assay [1], 2.55 z-score; in assay [2], 1.13 z-score; with GST-Co-NF-kB, 1.28 z-score; with GST-Dm-Relish, 4.15 z-score; in the assay with GST-Aq-NF-kB, 5.95 z-score. This sequence gave a binding signal in the assay with GST-Hu-p50 of 3.08 z-score.

Take “CCGATTAACATCAAGTAATCCCCTGATGTTAATCGGGTCTTGATTCGCTTGACGCTGCTG”: the binding signal with GST-Ap-NF-kB RHD amounted to 7.36 z-score; in assay [1] it was 7.72 z-score; in assay [2], 7.94 z-score; with GST-Co-NF-kB it was 3.88 z-score; with GST-Dm-Relish it was 7.56 z-score; with GST-Aq-NF-kB it was 6.04 z-score. For the same sequence, the binding signal with GST-Hu-p50 turned out to be 5.93 z-score.

Regarding “CCGATTAACATCAATCCTCCCCCTGATGTTAATCGGGTCTTGATTCGCTTGACGCTGCTG”, the binding signal with GST-Ap-NF-kB RHD came to 5.52 z-score; in assay [1], 4.44 z-score; in assay [2], 5.85 z-score; with GST-Co-NF-kB, 8.24 z-score; with GST-Dm-Relish, 2.9 z-score; with GST-Aq-NF-kB, 4.98 z-score. The binding signal with GST-Hu-p50 came to 4.83 z-score.

As to “CCGATTAACATCAGGGAATCTACTGATGTTAATCGGGTCTTGATTCGCTTGACGCTGCTG”, the binding signal turned out to be 2.43 z-score with GST-Ap-NF-kB RHD; 3.44 z-score in assay [1]; 3.68 z-score in assay [2]; 1.94 z-score in the assay with GST-Co-NF-kB; 4.76 z-score with GST-Dm-Relish; 4.82 z-score with GST-Aq-NF-kB. For the same sequence, the binding signal with GST-Hu-p50 was 2.96 z-score.

Regarding “CCGATTAACATCAGCGATTCCCCTGATGTTAATCGGGTCTTGATTCGCTTGACGCTGCTG”, the binding signal in the assay with GST-Ap-NF-kB RHD came out at 6.31 z-score; in assay [1], 6.55 z-score; in assay [2] it was 8.57 z-score; in the assay with GST-Co-NF-kB it was 5.5 z-score; with GST-Dm-Relish, 3.63 z-score; in the assay with GST-Aq-NF-kB, 4.44 z-score. In the assay with GST-Hu-p50, this sequence came in with a binding signal of 5.54 z-score.

As to “CCGATTAACATCAGGGAAATCCATGATGTTAATCGGGTCTTGATTCGCTTGACGCTGCTG”, the binding signal worked out at 4.11 z-score with GST-Ap-NF-kB RHD; 5.43 z-score in assay [1]; 5.07 z-score in assay [2]; 3.28 z-score with GST-Co-NF-kB; 5.65 z-score with GST-Dm-Relish; 5.63 z-score with GST-Aq-NF-kB. The sequence also yielded a binding signal with GST-Hu-p50 of 3.96 z-score.

Turning to “CCGATTAACATCAGACAATCCCCTGATGTTAATCGGGTCTTGATTCGCTTGACGCTGCTG”, the binding signal in the assay with GST-Ap-NF-kB RHD was found to be 6.6 z-score; in assay [1], 7.1 z-score; in assay [2] it was 7.4 z-score; with GST-Co-NF-kB it was 2.24 z-score; in the assay with GST-Dm-Relish it was 4.95 z-score; with GST-Aq-NF-kB, 5.98 z-score. In addition, the binding signal with GST-Hu-p50 is 5.79 z-score.

With “CCGATTAACATCACGGGAAAACCTGATGTTAATCGGGTCTTGATTCGCTTGACGCTGCTG”, the binding signal with GST-Ap-NF-kB RHD came to 4.2 z-score; in assay [1], 4.49 z-score; in assay [2], 5.49 z-score; with GST-Co-NF-kB, 5.1 z-score; with GST-Dm-Relish it was 4.62 z-score; with GST-Aq-NF-kB it was 5.78 z-score. The same sequence yielded a binding signal with GST-Hu-p50 of 3.46 z-score.

Turning to “CCGATTAACATCAGGGGAATATATGATGTTAATCGGGTCTTGATTCGCTTGACGCTGCTG”, the binding signal with GST-Ap-NF-kB RHD came out at 7.96 z-score; in assay [1] it was 9.67 z-score; in assay [2], 9 z-score; with GST-Co-NF-kB it was 7.8 z-score; in the assay with GST-Dm-Relish, 5.02 z-score; with GST-Aq-NF-kB, 7.45 z-score. This sequence also gave a binding signal in the assay with GST-Hu-p50 of 6.01 z-score.

As for “CCGATTAACATCACAAGTTTCCCTGATGTTAATCGGGTCTTGATTCGCTTGACGCTGCTG”, the binding signal with GST-Ap-NF-kB RHD is 4.14 z-score; in assay [1], 5.33 z-score; in assay [2], 5.84 z-score; with GST-Co-NF-kB, 4.92 z-score; in the assay with GST-Dm-Relish it was 2.52 z-score; with GST-Aq-NF-kB, 5.24 z-score. In the assay with GST-Hu-p50, the binding signal was found to be 4.17 z-score.

The record behind these values is paper PMC5700166.
